# Laboratory results from PubChem BioAssay AID1259417 (TB Discovery Research, Infectious Disease Research Institute, 2018).
# About 760 (69%) of roughly 1,100 compounds were called active. No rule for the calls is given here. The set was probably picked from earlier hits. The list shows a part of the results.
# Experiment: M. tuberculosis growth inhibition, HTS (AID 1259417);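 also: bacteria grown with compound for 5 days at 37 °C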
# Conditions: stronger effect = higher value, concentration not given here
# [1] = M. tuberculosis DsRed fluorescence growth inhibition
# [2] = M. tuberculosis growth inhibition
SMILES,inhibition [1],inhibition [2] [%]
COc1ccc(C(=O)C(CN2CCCCC2)c2ccccc2)cc1 (stereo not drawn),31.4% (active),66.8
COc1cccc(-c2csc(N3CCN(C(=O)NC45CC6CC(CC(C6)C4)C5)CC3)n2)c1,3.33% (inactive),-30.6
CCC(=O)N1CCN(c2ccc(Cl)cc2NC(=O)CC23CC4CC(CC(C4)C2)C3)CC1,6.85% (inactive),6.57
O=C(CCc1ccccc1)NC(=S)Nc1ccc(N2CCCCC2)cc1,82.8% (active),59.4
Cc1ccc(-c2csc3ncn(C(C)C(=O)OCc4ccccc4Cl)c(=O)c23)cc1 (stereo not drawn),-5.81% (inactive),4.87
O=c1oc(-c2ccccc2Br)nc2sc3c(c12)CCCC3,99.7% (active),98.6
S=C(NCc1ccc(Cl)cc1)N1CCN(CC=Cc2ccccc2)CC1,5.55% (inactive),-11
CCN(CC)c1ccc(NC(=S)NCCc2ccc(OC)c(OC)c2)cc1,91.5% (active),100
COC(=O)CN1C(c2cccc(Cl)c2)=Nc2ccc(Cl)cc2C1c1ccccc1 (stereo not drawn),10.1% (active),40.7
CCC(C)NC(=O)c1ccc(NC(=O)C2(c3ccccc3)CCCC2)cc1 (stereo not drawn),31.9% (active),42.8
CCCC1(O)CC(c2ccc(Cl)cc2)NC(c2ccc(Cl)cc2)C1C (stereo not drawn),8.53% (inactive),-21.7
CCOC(=O)Cn1nnc(-c2ccc(OCc3ccccc3C)cc2)n1,91.8% (active),96.9
Cc1nc2cc(C(=O)OCC(=O)NC34CC5CC(CC(C5)C3)C4)ccc2n1-c1ccccc1,-4.71% (inactive),-17.2
Cc1cc2ncn(Cc3ccc(C(C)C)cc3)c2cc1C,90.4% (active),98.3
O=C(Nc1nnc(-c2ccc3c(c2)CCCC3)o1)c1ccc([N+](=O)[O-])s1,79% (active),93.9
Cc1cccnc1Nc1nc(-c2ccccn2)cs1,100% (active),100
O=C(Nc1nnc(-c2ccco2)o1)c1ccc(Oc2ccccc2)cc1,70.2% (active),86.6
Clc1ccc(-c2nnc(SCc3ccon3)o2)c(Cl)c1,82.2% (active),64.9
CCOC(=O)c1c(NC(=O)c2ccccc2C)sc(C)c1-c1ccc(OC)c(OC)c1,-3.52% (inactive),-17.9
CCOC(=O)c1cnc2ccc(OC)cc2c1Nc1ccc2c(c1)OCCO2,36.6% (active),24
COCCn1nnnc1C(c1cc2cc(OC)ccc2[nH]c1=O)N1CCC(Cc2ccccc2)CC1 (stereo not drawn),6.25% (inactive),-12.1
CCc1cccc2c(C(=O)COC(=O)c3ccc([N+](=O)[O-])s3)c[nH]c12,91.9% (active),95.3
O=c1oc(-c2ccccc2)cc(Cl)c1Cl,61.6% (active),74

SMILES,inhibition [1],inhibition [2] [%]
COc1cccc(Nc2nc(-c3ccccn3)cs2)c1,93.6% (active),93.4
Cc1cccc(Nc2nc(N)nc(CN3CCN(c4cccc(Cl)c4)CC3)n2)c1,33.7% (active),47.4
Cc1c(Cc2ccccc2)c(NCCCO)n2c(nc3ccccc32)c1C#N,97.8% (active),87.9
O=C(C[n+]1cc(-c2ccc(Cl)cc2)n2c1CCC2)N1c2ccccc2Sc2ccccc21,10.7% (inactive),3.46
O=C(Nc1nccs1)c1ccc(CSc2ccccc2)o1,28.2% (active),69.6
O=C(Nc1cccc(Br)c1)c1ccc([N+](=O)[O-])s1,6.23% (inactive),3.28
CNC(=O)c1c(NC(=O)c2cccc(C)c2)sc2c1CCC2,9.53% (inactive),-24.5
CCN(CC)C(=S)NC(=O)c1ccc(Cl)cc1,0.912% (inactive),0.451
O=C(CC12CC3CC(CC(C3)C1)C2)Nc1ccc(I)cc1F,57.6% (active),24.5
CN(C)c1ccc(Nc2nc(-c3ccc(O)cc3O)cs2)cc1,36% (active),10.8
N#Cc1ccc(-c2ccc(OCC(N)=O)cc2)cc1,17.9% (active),86.6
O=C(COc1ccc(-c2ccccc2)cc1)OC1CCCCC1,26.1% (active),58.6
COc1ccc(C)c2sc(N(CCCn3ccnc3)C(=O)c3cccs3)nc12,51.2% (active),44.6
COc1cccc(OC)c1C(=O)Nc1ccc(Cl)c(-c2nc3ccccc3s2)c1,72.8% (active),62.9
CCOC(=O)COc1ccc2c(=O)c(-c3ccccc3OC)coc2c1,10.9% (inactive),27
O=C(NCc1ccco1)c1cc([N+](=O)[O-])cc([N+](=O)[O-])c1,97.8% (active),93.5
N=c1c2c(-c3ccccc3)c(-c3ccccc3)n(Cc3ccco3)c2ncn1Cc1ccco1,71% (active),61.5
CCn1c(COc2cccc3ccccc23)nnc1SCC(=O)OC1CCCCC1,42.4% (active),80.7
Cc1nc2ccccn2c1C(=O)NCc1ccc2c(c1)OCO2,99.7% (active),99.6
CC(Oc1ccc(C(=O)NC2CCCCC2)cc1)C(=O)OCc1ccccc1Cl (stereo not drawn),51% (active),69.4
CCc1ccccc1-n1c(=O)oc2ccc(Cl)cc2c1=O,101% (active),100
CCOC(=O)COc1cc2oc(=O)cc(CC)c2cc1Cl,6.17% (inactive),26.9
CCc1nc2sc(C(=O)NCc3ccc(F)cc3)c(N)c2c(C(F)(F)F)c1C,41.1% (active),20.9

SMILES,inhibition [1],inhibition [2] [%]
CCOC(=O)c1sc(NC(=O)CCSc2ccccc2)cc1C,96.9% (active),84.1
NC(=O)c1c(NC(=O)c2c(F)c(F)c(F)c(F)c2F)sc2c1CCC2,98.9% (active),95.4
CSc1nsc(SCC(=O)Nc2ccc(OC(C)=O)cc2)n1,8.33% (inactive),24.6
CCOC(=O)c1c(NC(=O)c2ccc([N+](=O)[O-])c(C)c2)sc(C)c1-c1ccccc1,2.11% (inactive),-28.3
COc1ccc(CNC(=O)c2c(C)nc3ccccn23)cc1,99.4% (active),100
COC(C)(C)C#CC(=O)c1cccc2ccccc12,100% (active),98.9
O=[N+]([O-])c1ccc(-c2[nH]c(-c3cccs3)nc2-c2ccccc2)cc1,-27% (inactive),4.73
Cc1ccccc1Nc1nc(-c2ccccn2)cs1,87.2% (active),92.7
CCOC(=O)CSc1nnc(-c2ccc(Cl)cc2Cl)o1,78.6% (active),85.5
COC(=O)CSc1ncnc2c1sc1nc3c(cc12)COC(C)(C)C3,48.1% (active),-1.03
O=C(c1cccs1)N(CCCn1ccnc1)c1nc2c(Cl)cccc2s1,91.1% (active),98.4
CN1CCC(O)(c2cccs2)C(C(=O)c2cccs2)C1 (stereo not drawn),100% (active),98.7
CC1CCc2nc3sc4c(c3c(N)c2C1)CCCC4 (stereo not drawn),99.8% (active),99.6
O=C1c2cccc3cccc(c23)C(=O)N1CC1CCN(CC(O)COc2ccc3ccccc3c2)CC1 (stereo not drawn),37.2% (active),31.4
CCOC(=O)CSc1ccc(-c2nc3cc(C)c(C)cc3[nH]2)cn1,94.3% (active),96
COc1c2ccoc2nc2c(OC)cccc12,98.6% (active),99.6
O=S(=O)(Nc1cc(Br)c(O)c2ccccc12)c1ccc(F)cc1,3.24% (inactive),-11.2
Fc1ccc(Nc2nc(-c3ccccn3)cs2)cc1,93.9% (active),94.1
NNC(=O)c1ccc(-c2ccccc2Cl)o1,-6.57% (inactive),6.08
Brc1ccc(Nc2nc(-c3ccccn3)cs2)cc1,91% (active),94.1
COc1ccccc1-c1coc2cc(OCC(=O)OC3CCCCC3)ccc2c1=O,40.7% (active),66.9
O=C(NCCSc1c(-c2ccccc2)[nH]c2ccccc12)c1cc2ccccc2oc1=O,-6.27% (inactive),-5.81
CCn1cc(C(=O)O)c(=O)c2cc(F)c(N3CCNCC3)cc21,96.6% (active),97

SMILES,inhibition [1],inhibition [2] [%]
Cc1ccc(NC(=O)C23CC4CCC(CC(C4)C2)C3)cc1,99.7% (active),96.9
O=c1c2cccc3c2c(nn1CCN1CCCCC1)-c1ccccc1-3,-22.6% (active),56.2
O=C(NCCc1ccc(Cl)cc1)C1CCC(CNc2c(N3CCCCC3)c(=O)c2=O)CC1 (stereo not drawn),96.1% (active),90
Cn1nc([N+](=O)[O-])nc1Sc1nnc(-c2cccnc2)o1,87.1% (active),91.2
O=C(c1ccc(Cl)cc1)C1CCCN(Cc2cnn(-c3ccccc3)c2)C1 (stereo not drawn),1.81% (inactive),-16.6
CCOC(=O)c1ccc(NC(=O)C=Cc2ccc([N+](=O)[O-])s2)cc1,52.9% (active),80.2
O=C(OCC(=O)c1c[nH]c2ccccc12)c1ccc([N+](=O)[O-])s1,61.6% (active),52.7
Cc1cc(Cl)cc2sc(N(CCCn3ccnc3)C(=O)c3ccco3)nc12,97.5% (active),98.4
N#Cc1nc(-c2cccs2)oc1NCCc1ccccc1,100% (active),100
CC(=O)c1ccc(NC(=O)NC(C)C23CC4CC(CC(C4)C2)C3)cc1 (stereo not drawn),98.3% (active),94.8
O=C1NN=C2C1=NC1(CCCCC1)Cc1ccccc12,99.4% (active),99
Oc1ccc(Br)cc1C1=NNC(c2ccc(F)cc2)C1 (stereo not drawn),99.5% (active),100
c1ccc(-c2nnc(SCc3nnc(-c4cccs4)o3)o2)cc1,-2.64% (inactive),-5.86
CC1CCc2sc3ncnc(NCCc4ccccc4)c3c2C1 (stereo not drawn),35.8% (active),35.3
Cc1cc(=O)oc2cc(OCC(=O)OC3CCCCC3)ccc12,36.4% (active),72.1
CCOC(=O)C1=C(C)N(c2ccc(Br)cc2)C(=O)C1,6.73% (inactive),8.65
CC(NCC(O)COc1ccccc1C(C)(C)C)c1ccccc1 (stereo not drawn),61.1% (active),48.8
CC(C)(C)C(=O)NC(=S)NNC(=O)C(c1ccccc1)c1ccccc1,44.9% (active),30.8
O=C(CCNc1cccc(Cl)c1)c1ccco1,97.7% (active),96.8
Cc1cccc(OCc2nnc(SCC(=O)OC3CCCCC3)o2)c1,82.9% (active),94.9
